Measurements taken from the supplement of paper PMC3334620.
The full ranking holds about 33,000 sequences; the median of “E-score (-0.5 to 0.5)” is about -0.056, and the highest 2% start at about 0.38. The entries come from a sample that favours the highest values as a whole.

The sequences below were run against Stb4 (UniProt P50104) (assay: PBM E-score (8-mer binding enrichment) (E-score (-0.5 to 0.5)); higher = stronger / more preferred TF binding). Conditions: protein concentration: 200 nM; construct: GST-DNA-binding domain.
Chain of UniProt P50104 (P50104 whole entry, the tested form may be a part): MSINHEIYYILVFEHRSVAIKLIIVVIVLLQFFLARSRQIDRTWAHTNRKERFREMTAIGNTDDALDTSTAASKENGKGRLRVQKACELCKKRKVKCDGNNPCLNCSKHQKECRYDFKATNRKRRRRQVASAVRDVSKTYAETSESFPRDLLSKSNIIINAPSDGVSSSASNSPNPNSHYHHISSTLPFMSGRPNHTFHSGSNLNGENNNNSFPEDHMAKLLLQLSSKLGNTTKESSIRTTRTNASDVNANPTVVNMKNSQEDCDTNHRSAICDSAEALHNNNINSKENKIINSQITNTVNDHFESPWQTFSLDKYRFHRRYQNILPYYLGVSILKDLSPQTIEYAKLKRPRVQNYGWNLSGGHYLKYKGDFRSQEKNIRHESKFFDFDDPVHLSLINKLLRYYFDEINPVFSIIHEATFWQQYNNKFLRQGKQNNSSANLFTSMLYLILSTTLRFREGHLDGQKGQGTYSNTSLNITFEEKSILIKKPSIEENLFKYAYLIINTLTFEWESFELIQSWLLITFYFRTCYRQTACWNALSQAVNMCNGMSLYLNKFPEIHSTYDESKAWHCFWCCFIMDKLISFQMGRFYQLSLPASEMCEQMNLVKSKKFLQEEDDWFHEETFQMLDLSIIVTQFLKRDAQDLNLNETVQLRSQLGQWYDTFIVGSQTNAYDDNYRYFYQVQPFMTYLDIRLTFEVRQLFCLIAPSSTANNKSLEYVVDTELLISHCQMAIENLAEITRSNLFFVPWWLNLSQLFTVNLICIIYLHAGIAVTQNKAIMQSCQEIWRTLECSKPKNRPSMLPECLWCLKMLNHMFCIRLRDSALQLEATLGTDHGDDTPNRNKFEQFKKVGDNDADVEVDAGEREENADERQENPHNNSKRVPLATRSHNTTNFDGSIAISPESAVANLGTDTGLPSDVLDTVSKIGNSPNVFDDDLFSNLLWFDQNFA
Description: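 Universal 'all 10-mer' protein binding microarrays (Agilent AMADID 015681) probed with GST-tagged S. cerevisiae TFs (full-length or DBD) made by in vitro transcription/translation (PURExpress), about 100-200 nM. Bound TF was detected with fluorescent anti-GST. Each ungapped 8-mer (which stands for itself and its reverse complement) is scored by the PBM enrichment score (E-score), a modified Wilcoxon-Mann-Whitney statistic from -0.5 to +0.5, computed with the Universal PBM Analysis Suite. Scale: above 0.35 generally sequence-specific binding.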

Sequence | PBM E-score
ATGATTTC | 0.0687
TTCCCAAA | -0.234
ATACATGA | -0.212
GCTCGGAA | 0.482
TACGGAAA | 0.322
CCATCGCA | -0.229
CCTATCCC | 0.176
ATACCCCG | 0.205
ATTCGGGG | 0.34
GATCCGCA | 0.316
ATATCCCG | 0.306
GGAGCCCA | -0.203
GCGGAAAA | 0.332
ATCTTAAG | -0.187
ATGGGTGG | -0.0789
AACTCGTG | 0.0628
ACAGTCAG | -0.0929
ACGAGGGA | -0.0722
GTGCGTCA | -0.101
GAATCCGA | 0.4
AAATTCCC | 0.167
CCTACCCA | -0.208
CTCGGACC | 0.412
ACGCTTTG | 0.035
ACGGATCT | 0.28

Sequence | PBM E-score
GTCCGACA | 0.213
AGGAACAG | -0.243
CGACCCTA | 0.0884
GTCTGCTA | -0.0233
ATCCGACC | 0.425
CACGGAAG | 0.36
CAGGATTA | 0.00923
CCGACGCC | 0.343
ACCTTCCC | 0.0875
GTCGGCAA | 0.368
GAGTCGGC | 0.223
AAGATCCG | 0.41
CGAACCGA | 0.397
CCCCGACA | 0.16
AAATCGGA | 0.399
GCGAGTCC | -0.0651
CCCTTCGA | -0.0805
ACGCTCAT | -0.276
TAGATGCA | -0.222
GTAGCCTA | -0.382
CGTTCCGC | 0.412
GATCTTGC | 0.0905
GGTTCCGA | 0.468
CCCATAGC | -0.0731
AACACCCG | 0.4

Sequence | PBM E-score
CATTTCCA | -0.196
GTAAGCAC | -0.144
CAAATGCG | -0.127
AAGTTCGG | 0.421
ACGTTCAG | -0.252
CTCGGACA | 0.366
AGTTTCGA | -0.131
AGGGAAGA | -0.277
AGAATAAA | -0.194
CTCGGTGC | 0.244
GTGCCAGA | -0.31
CTCCGGTA | 0.254
CGCGGGAG | 0.172
CTTGCCGA | 0.396
CCTGAACC | -0.232
CTCGGCAG | 0.444
TCGGGAGA | 0.391
ATCCGCGA | 0.247
TACGAGGA | -0.193
CACACTAA | -0.194
CGATTATC | 0.15
CCGATCCA | 0.238
GATCCCAC | -0.00608
AGTTCCCG | 0.396
GGGCCGCA | 0.134

Sequence | PBM E-score
GTTCCGCA | 0.293
GGGGTATA | 0.06
AATGTGGA | -0.0863
ACATATCT | -0.0348
CAGCCTGG | -0.203
CCCGGAGA | 0.318
ATCCGGCG | 0.368
ATTCCGAA | 0.464
CCGAGATA | 0.405
TCGCCGAA | 0.32
TCCCGGAA | 0.407
CTCAAACC | -0.0373
AGGTACCG | 0.254
CATTCCGG | 0.358
AGTCCGGA | 0.332
CTAAAATC | -0.12
CGGGGATC | 0.279
AGCGGAAA | 0.333
CATCCGGA | 0.406
CGAGCGCG | 0.235
CAGTGTGG | -0.271
ACCAGCCG | 0.256
CTTTCCGC | 0.324
CTAACGTA | -0.201
GCGAATCC | -0.0095

Sequence | PBM E-score
ACTTCGCC | -0.0357
GTCCCCGA | 0.288
GCGAAAAC | -0.154
AAGTGCAG | -0.212
CTCGCCGC | 0.0149
AATGTTTG | -0.0254
GGTTCCCA | -0.0962
CGGAACAG | 0.427
CTCGGGAC | 0.45
TTCGAGAA | -0.207
AAATGCGC | -0.041
ATCGGATC | 0.43
TCCTCCAA | -0.181
CGGGAACA | 0.374
GATCCTTA | -0.0996
AATCGGGC | 0.159
GCCGGAGA | 0.192
ATCTCGAA | -0.0183
AGGTTTAC | -0.0584
AATTCGGC | 0.357
GTAACCGA | 0.386
AGCATCCG | 0.419
ACTCGGGG | 0.286
CCCTCGGC | 0.399
AAGATTTA | 0.0925

Sequence | PBM E-score
ACGAGGTA | -0.0352
AGGATATA | -0.0497
CCTACAAG | -0.104
AGGGCTCA | -0.326
CTCGTAGA | -0.246
ATGGGATG | -0.0874
CGGAATCA | 0.388
AGTGCCGG | 0.301
ACCGGGAA | 0.335
AGTATCGA | -0.072
CCCCGGAA | 0.27
ACGTTTGC | -0.11
ATCGAACC | 0.089
CCGAAGAC | 0.374
ATCATCCC | 0.052
GACCCGCC | 0.0652
CCTTGATA | -0.351
CCTCGGAG | 0.408
GTCGGACA | 0.22
AACCGAGA | 0.407
CGTATGGA | -0.0248
ATGACGGA | 0.217
CCGCCGAC | 0.217
GGTCTAAC | 0.0261
ACGCCGAA | 0.317

Sequence | PBM E-score
CTGCCATC | -0.0272
GAATCTTA | -0.0785
ACTCTATC | -0.0391
CTATCTAC | -0.0208
AACTCGCA | -0.278
TCTCGTAA | 0.00218
CATTCGTC | -0.0104
ACGAGGGC | -0.0578
AGTCGGAG | 0.226
CCGAGAAC | 0.414
ACGATCCG | 0.399
GCCGGAAA | 0.401
CAACTACG | -0.0502
TAGGATAA | -0.0915
CGGAAGTA | 0.419
GGATCGGA | 0.402
CTTTCGAC | -0.172
CTGCCGCA | 0.0287
GTATCCCA | -0.0937
CCTCGGAA | 0.484
GTCCCGCA | 0.213
ATCTATGA | -0.0937
CGGACCGA | 0.419
ACTTCCGA | 0.479
ATTCTCGC | -0.286

Sequence | PBM E-score
GCCCGAAC | 0.262
CCCTCGGA | 0.464
ATTCTCCG | 0.264
CAGCTCGC | -0.13
GAATGGTC | 0.0599
CCGAATTA | 0.363
CACTCGTA | -0.292
ATCTCGGC | 0.442
AAGCTGAT | 0.104
ATATAGCA | -0.202
CGTCCCGC | 0.248
CAGGATAA | -0.12
AAGTGCGG | 0.226
CCACTTGA | -0.0304
GCCACGCC | -0.282
AAATCATG | -0.27
AGCTGTGC | -0.148
ACGATTCC | 0.06
CGTTCGTA | -0.0524
ACAAGAAC | 0.101
CTTCCGAC | 0.457
ATCTCTAA | 0.0304
CAACTAGA | -0.182
AGCCCGAA | 0.264
AGGACTGA | -0.0328

Sequence | PBM E-score
CCGGGAAA | 0.33
GATCGGCA | 0.349
AACCGATG | 0.222
CGGATGAA | 0.433
ACCGGACG | 0.146
CAAAATTC | 0.165
CCTGTATC | 0.011
AACCGACA | 0.286
CCTCCGGC | 0.295
GAGTCAAC | 0.0604
TAGCGACA | -0.154
GGTTCCAA | 0.196
GGAGGATA | -0.0736
TATCAAGA | -0.216
GGGTCGAA | 0.0324
GGAATCAC | 0.244
CGCCTTTC | -0.0815
GGACGGCC | -0.028
GCAGCCGA | 0.396
AATTTCCT | -0.0502
CCGAGATC | 0.435
GTACATCA | -0.00531
AATACAGT | -0.194
AGCCGCGG | 0.315
CTCGGCAA | 0.458

Sequence | PBM E-score
CACGAGGA | -0.11
CCATAAGG | -0.314
ACGACCCG | 0.251
ACGGATTA | 0.145
CTGAACAA | -0.0548
CGGTCGGC | 0.318
TCGCGGAA | 0.315
CCGGAACA | 0.431
AACTCGGA | 0.426
AGCATCAA | -0.15
GTTCGGTA | 0.425
ATGGATAC | 0.0478
GTTCCGGA | 0.435
ACCAATCT | 0.0037
ATCGGCGA | 0.226
AGGAACCG | 0.263
ACGACGGA | 0.22
CTAGTCCA | -0.153
ATTCCGTA | 0.265
GCTAAGCA | -0.217
AAGAATAT | 0.0558
TCTCGGCA | 0.446
GTCGAAAA | -0.122
AATGGAAA | 0.0387
TCGGGAAA | 0.443

Sequence | PBM E-score
GCGAGTAC | -0.0817
TATGACGA | -0.111
CGGTCGTA | 0.128
CCTCCACC | -0.0886
CGAGATGC | 0.0535
GAACCGGC | 0.262
CCCTTCGG | 0.401
GATAAGAC | 0.0398
ATATCTGA | -0.0996
CGGGAAGC | 0.299
TCCGTTAA | 0.259
GAAGCCGC | 0.193
CACGGCCC | 0.0623
CCTGGCGA | -0.204
CGGAGCCG | 0.352
GCATCCGA | 0.466
GATGCGGC | 0.0547
CGAGTTGC | 0.0987
AAATCTAT | -0.00166
GAGTACCC | 0.0867
AGCCGGCT | 0.238
GAGCACTC | 0.09
GTCGGATA | 0.463
GCTTCGCA | -0.173
GCATAGCC | -0.0533

Sequence | PBM E-score
AGCCATTA | 0.0954
CGCCCGGA | 0.328
CAGGATAC | -0.198
GGGAAAGA | -0.0458
GCTTGAGA | -0.312
GACGGAAA | 0.36
TAATCCGA | 0.39
AGGTACGA | -0.0929
ACCTCGTG | -0.0555
AATCAATA | -0.0212
CGTCCCAA | -0.155
CCTTCGGA | 0.474
AAAGCCAG | -0.246
CACTTCCC | 0.0457
CGGATCAG | 0.33
ATGCGAGG | -0.224
ACCGAAGA | 0.359
CCGAGTCA | 0.381
TCACATCA | -0.0958
CGTCCCGA | 0.402
ACAAGGCT | -0.138
CATCACCC | 0.123
TACATCCA | -0.202
CAGAACGC | -0.126
TATCCCCA | -0.185

Sequence | PBM E-score
TATGCCCA | -0.104
GCGAGCGA | -0.0989
AACTTCGG | 0.408
AATCGGTA | 0.205
CTGAGATC | -0.0537
CCGGATGA | 0.366
CACCCGAC | 0.384
ATATCCAA | 0.0444
CCTCGAAA | -0.27
CTCCGATC | 0.229
GTTTCCAA | -0.1
GTACTGTA | -0.171
AATAGGAG | -0.317
CATCCAGG | -0.178
ACCTCGGC | 0.415
AAACCCGA | 0.403
ACCGAGAG | 0.342
AATCATAA | -0.089
ACCGGCAA | 0.229
CCCGCCGA | 0.367
CTTTCGTA | -0.177
CAGACCTG | -0.17
CATCTCGA | -0.252
CAATCGGA | 0.374
AACCGACG | 0.304

Sequence | PBM E-score
GAACCCGA | 0.338
CCGAGAGC | 0.388
ACTCGGAG | 0.362
AAATCGGG | 0.317
ACTTCCGC | 0.379
AGGAACGC | -0.097
GGACCCGA | 0.386
CCTATATA | -0.103
GGTCCCGA | 0.39
GATAAGCA | 0.136
ACTTCCGG | 0.411
AATACCCT | 0.0669
CGGAGACG | 0.235
CGTCCGAG | 0.257
CCGGGAAC | 0.381
ATCCACGG | 0.109
CTTGCAGC | -0.153
GGTCGGTA | 0.223
ACCCGATG | 0.399
